Measurements as given in ChEMBL document CHEMBL3988442, “University of Dundee, Small-Polar-MMV Screening Library” (2021).
Out of some 48,000 compounds screened, about 13,000 (27%) showed an effect of 50% or more. Some of the results follow.

System: Wolbachia pipientis
Assay: Anti-Wolbachia Cell-Based Screen
Format: functional
Design: scale not given: in the data most compounds retested in dose-response had high values
Conditions: 5 µM

First: Cc1cc(C2CN(CC(=O)NCc3ccco3)CCO2)ccc1F (stereo not given)
Second: Cc1cnn(CC2CN(CC(=O)NCCc3cccs3)CCO2)c1 (stereo not given)
The “Percent Effect” value of the first is lower: -9.058% for the first, -8.737% for the second.

Compared with `CN(C)C(=O)CN1C(=O)[C@H]2CC[C@@H]1CN(Cc1ccccc1C#N)C2`, `Cc1ccc(N2CCCC(N3CCC(N(C)C)CC3)C2=O)cc1` (stereo not given) is higher in “Percent Effect” value: -21.45% for the first, 3.726% for the second.

First: COC(=O)Cc1cccc(NC(=O)Cc2cc(C)[nH]n2)c1
Second: CCc1cccc(C)c1NC(=O)C1CC(=O)N(Cc2ccccn2)C1 (stereo not given)
The “Percent Effect” value of the first is lower: 1.53% for the first, 16.74% for the second.

Going from `Cc1nc(CCN)cc(N2CCOc3ccc(Cl)cc3C2)n1` to `COC(=O)c1cccc(C(=O)N2CCN(c3cc(Cl)ccc3C)CC2)n1`, the “Percent Effect” value rises from 10.69% to 103.9%.

First: CCN(Cc1ccc2c(c1)OCO2)C(=O)CCc1c(C)nc(C)[nH]c1=O
Second: COCc1noc(CCNC(=O)c2cc(C)c(C)[nH]c2=O)n1
The “Percent Effect” value of the first is lower: -8.876% for the first, 20.99% for the second.

First: CCOC(=O)c1n[nH]cc1CN1CCOC(Cc2ccc(OC)cc2)C1 (stereo not given)
Second: CCCn1cnnc1CNC(=O)C1COc2cc(OC)ccc2C1 (stereo not given)
The “Percent Effect” value of the first is lower: -36.24% for the first, -15.52% for the second.

Going from `CC(=O)NCCNc1nccc(CCC(F)(F)F)n1` to `CC(C)(C)CCNc1nccc(-c2c[nH][nH]c2=O)n1`, the “Percent Effect” value rises from -2.049% to 100.4%.

Going from `COCCCNc1nccc(-c2c[nH][nH]c2=O)n1` to `COCc1nc(Cn2ncn3cccc3c2=O)no1`, the “Percent Effect” value rises from 1.466% to 10.93%.

First: Cc1nnc(SCCC(=O)N(C)Cc2ccc(Cl)s2)[nH]1
Second: CCc1cnc(CN(C)C(=O)NC2CCN(C)C2=O)s1 (stereo not given)
The “Percent Effect” value of the first is higher: 6.778% for the first, 1.007% for the second.

Going from `O=C(C1CN(CC2CCOCC2)CC12CCOCC2)N1CCCC1.O=C(O)C(F)(F)F` (stereo not given) to `Cc1ccc(CN2C[C@H](OCC3CCOCC3)[C@H]3COC[C@H]32)o1.O=C(O)C(F)(F)F`, the “Percent Effect” value rises from 0.226% to 113.3%.

First: COc1cc(C)nc(N2CCN(C(=O)c3cc(Cl)c[nH]3)CC2)n1
Second: COC(=O)c1cccc(C(=O)N2CCN(c3cc(C)ccc3C)CC2)n1
The “Percent Effect” value of the first is lower: 7.277% for the first, 123.5% for the second.

Going from `CC(=O)N1CCCN(C(=O)c2ccn(-c3cccc(Cl)c3)n2)CC1` to `COC(=O)c1cccc(C(=O)N2CCN(c3cccc(C)c3C)CC2)n1`, the “Percent Effect” value falls from 4.023% to -16.02%.

Going from `O=C(OCCF)c1cccc(C(=O)N2CCCC2)n1` to `NC(=O)c1cnc(-c2ccccc2)nc1CCNC(=O)CN1CCCC1`, the “Percent Effect” value rises from 7.504% to 124.4%.

First: COCC1CN(Cc2cc(C)on2)Cc2cn(CC3CCCC3)nc21.O=C(O)C(F)(F)F.O=C(O)C(F)(F)F (stereo not given)
Second: Cc1noc(C)c1CN1Cc2cn(C)nc2C(COCC2CC2)C1.O=C(O)C(F)(F)F.O=C(O)C(F)(F)F (stereo not given)
The “Percent Effect” value of the first is higher: 1.452% for the first, 0.03565% for the second.

Compared with `CNS(=O)(=O)Cc1cccc(CNc2ccc(Cl)cn2)c1`, `NC(=O)c1cnc(NC2CC2)nc1CCNC(=O)Cc1ccccc1` is higher in “Percent Effect” value: 7.116% for the first, 131.4% for the second.

First: O=C(C(NCc1cccc(F)c1F)c1ccccc1)N1CCOCC1 (stereo not given)
Second: Cc1cnc(NC2CCN(CC(=O)Nc3ccccc3)CC2)nc1C
The “Percent Effect” value of the first is lower: -0.9973% for the first, 3.522% for the second.

Going from `CC(C)N1CCO[C@H]2CN(C(=O)c3ccoc3)C[C@H]21.O=C(O)C(F)(F)F` to `CNC(=O)CN1CC[C@H]2CN(C(=O)c3ccoc3)C[C@H]2C1.O=C(O)C(F)(F)F`, the “Percent Effect” value rises from -10.4% to 90.52%.

Compared with `CC(C)N1[C@H](CN2CCCC2)C[C@@H]2CN(C(=O)c3ccoc3)CC[C@@H]21.O=C(O)C(F)(F)F.O=C(O)C(F)(F)F`, `Cc1ccc(CN2C[C@H](N3CCOCC3)[C@@H]3OCCC[C@@H]32)o1.O=C(O)C(F)(F)F.O=C(O)C(F)(F)F` is higher in “Percent Effect” value: -8.643% for the first, -1.951% for the second.

First: CNC(=O)CN1CC[C@H]2CN(C(=O)c3cccn3C)C[C@H]2C1.O=C(O)C(F)(F)F
Second: CNC(=O)CN1CC[C@H]2CN(C(=O)c3cccc(C)c3)C[C@H]2C1.O=C(O)C(F)(F)F
The “Percent Effect” value of the first is lower: 94.61% for the first, 104.9% for the second.

Compared with `Cc1cccc(C(=O)N2C[C@@H]3CCN(C(C)C)C[C@@H]3C2)c1.O=C(O)C(F)(F)F`, `CNC(=O)CN1CC[C@H]2CN(C(=O)c3ccc(C)cc3)C[C@H]2C1.O=C(O)C(F)(F)F` is higher in “Percent Effect” value: -3.353% for the first, 117% for the second.

Going from `O=C(O)C(F)(F)F.O=C(c1ccc(F)cc1)N1C[C@@H]2CCN(c3cccnc3)C[C@@H]2C1` to `O=C(O)C(F)(F)F.O=C(c1ccc(O)cc1)N1C[C@@H]2CCN(c3cccnc3)C[C@@H]2C1`, the “Percent Effect” value falls from 11.69% to 9.269%.

First: CN(C)C[C@H]1OC[C@@H]2CCN(C(=O)c3cccn3C)C[C@@H]21.O=C(O)C(F)(F)F
Second: Cn1cccc1C(=O)N1C[C@@H]2CCN(c3cccnc3)C[C@@H]2C1.O=C(O)C(F)(F)F
The “Percent Effect” value of the first is higher: -2.348% for the first, -18.75% for the second.

First: CNC(=O)[C@@H]1C[C@@H](NC(=O)c2cn(C)nc2C)CN1Cc1sccc1C
Second: CCc1c(C)nc2n(c1=O)CC(C(=O)Nc1sccc1C(=O)OC)CS2 (stereo not given)
The “Percent Effect” value of the first is lower: 22.01% for the first, 119.9% for the second.

Compared with `Cc1cc(C(=O)N(C)C(C)CC(C)C)on1` (stereo not given), `Cc1cc(C(F)(F)F)cc(=O)n1Cc1nc(C(C)C)no1` is higher in “Percent Effect” value: -13.06% for the first, 99.71% for the second.

First: CN(C)c1ccc2c(c1)CN(C(=O)c1ccco1)C2c1cnco1 (stereo not given)
Second: Cc1cnc2n(c1=O)CC(C(=O)Nc1cccc3cccnc13)CS2 (stereo not given)
The “Percent Effect” value of the first is higher: 6.499% for the first, 0.1912% for the second.

Compared with `O=C(Nc1ccc(-c2csnn2)cc1)N1CC[C@H](O)C1`, `O=C(CC1CCCC1)NCCn1ccc(-c2ccncc2)n1` is lower in “Percent Effect” value: -5.302% for the first, -13.95% for the second.

Going from `CCC(C(=O)NC(C)(C)C)n1cccc(OC)c1=O` (stereo not given) to `CCC(NC(=O)c1cccc(N2CCCC2=O)c1)c1ccc(OC)cc1` (stereo not given), the “Percent Effect” value falls from -8.788% to -14.69%.

Compared with `O=C(O)C(F)(F)F.O=C(c1cc[nH]n1)N1CC[C@@H]2CN(Cc3ccncc3)S(=O)(=O)[C@@H]2CC1`, `CCN1C[C@H]2CCN(C(=O)c3cc[nH]n3)CC[C@H]2S1(=O)=O` is higher in “Percent Effect” value: -5.267% for the first, 7.026% for the second.

Compared with `CNC(=O)CN1CC[C@H]2CN(C(=O)c3cc[nH]n3)C[C@H]2C1.O=C(O)C(F)(F)F`, `CNC(=O)[C@H]1C[C@H]2OCC[C@H]2N(Cc2ccc(C)o2)C1.O=C(O)C(F)(F)F` is lower in “Percent Effect” value: 106.6% for the first, -19.44% for the second.

Going from `CCn1cc(CN2CCC(CN3CCCCC3)CC2)cc1C#N` to `O=C(CCCc1cn[nH]c1)N1C[C@H](CO)C[C@H](CN2CCCC2)C1`, the “Percent Effect” value rises from -0.8018% to 5.812%.

Compared with `NC(=O)CN1CCC(C(=O)NCCc2nc(-c3ccccc3)cs2)CC1`, `O=C(CCNC(=O)NC1CC1)NCc1ccccc1` is higher in “Percent Effect” value: 3.799% for the first, 4.625% for the second.

Going from `Cc1nc(O)cc(CCNC(=O)CN2CCCCCC2)n1` to `NC(=O)c1cnc(NC2CC2)nc1CCNC(=O)CC1CCCC1`, the “Percent Effect” value rises from -0.8715% to 144.1%.

Compared with `O=C(CC1CCCC1)NCCNCc1cccc2c1OCCO2`, `Cc1[nH]ncc1CCCNC(=O)N1CCN2CCCCC2C1` (stereo not given) is higher in “Percent Effect” value: -15.98% for the first, -2.363% for the second.

Compared with `Cc1cc(C)c2[nH]c(=O)c(CN3CCC(O)(CN(C)C)C3)cc2c1` (stereo not given), `Cc1cc(F)cc(S(=O)(=O)Nc2noc(C)n2)c1` is lower in “Percent Effect” value: -2.791% for the first, -6.165% for the second.

Compared with `COc1ccc(-c2ccc(C(=O)O)c(F)c2)c(F)c1`, `COCCn1/c(=N\C(=O)CN(C)S(C)(=O)=O)sc2cc(OC)ccc21` is lower in “Percent Effect” value: -9.144% for the first, -16.36% for the second.

First: CC(=O)c1ccc(N2CCC3(CC2)CC(=O)N(C)C3)nc1
Second: CC1(c2ccccc2)CCC(=O)N(CCN2CCCOC2=O)C1 (stereo not given)
The “Percent Effect” value of the first is higher: 9.989% for the first, -2.659% for the second.

Compared with `CCc1c(C)nc2n(c1=O)CC(C(=O)Nc1ncccc1C)CS2` (stereo not given), `CCc1c(C)nc2n(c1=O)CC(C(=O)Nc1ccccc1C)CS2` (stereo not given) is lower in “Percent Effect” value: 124.5% for the first, 112.9% for the second.

First: CCc1c(C)nc2n(c1=O)CC(C(=O)Nc1nccs1)CS2 (stereo not given)
Second: CCc1c(C)nc2n(c1=O)CC(C(=O)Nc1ccccc1F)CS2 (stereo not given)
The “Percent Effect” value of the first is higher: 17.24% for the first, -0.8379% for the second.

First: Cc1cnc2n(c1=O)CC(C(=O)NC1CC1)CS2 (stereo not given)
Second: Cc1cc(CN2CC[C@H]3[C@H]2CCN3S(C)(=O)=O)oc1C.O=C(O)C(F)(F)F
The “Percent Effect” value of the first is higher: -10.47% for the first, -17.79% for the second.

Going from `Cc1cc(=O)n2ncnc2n1CC(O)COCc1ccccc1Cl` (stereo not given) to `Cc1cc(C(F)(F)F)cc(=O)n1CCn1cc(Cl)cn1`, the “Percent Effect” value rises from -44.43% to -6.58%.

First: Cc1noc(C)c1CN1C[C@H](OCC2CCN(C)CC2)[C@H]2COC[C@H]21.O=C(O)C(F)(F)F.O=C(O)C(F)(F)F
Second: Cc1noc(C)c1CN1CCc2cnn(C)c2C1COCC1CC1.O=C(O)C(F)(F)F.O=C(O)C(F)(F)F (stereo not given)
The “Percent Effect” value of the first is higher: 122.2% for the first, -11.43% for the second.

Going from `COCCN1C[C@H]2[C@@H](C1)N(Cc1ccc(C)o1)CC[C@H]2OC` to `Cc1ccc(CN2C[C@H](OCC3CCN(C)CC3)[C@H]3COC[C@H]32)o1`, the “Percent Effect” value rises from 6.788% to 110.9%.

Going from `Cc1cc(CN2C[C@H](N3CCOCC3)[C@@H]3OCCC[C@@H]32)oc1C.O=C(O)C(F)(F)F.O=C(O)C(F)(F)F` to `Cc1cc(CN2C[C@H](OCC3CCOCC3)[C@H]3COC[C@H]32)oc1C.O=C(O)C(F)(F)F`, the “Percent Effect” value rises from -6.636% to 99%.

Compared with `CN1CCC(CO[C@H]2CN(C(=O)c3cccn3C)[C@@H]3COC[C@H]23)CC1`, `Cc1ccc(F)c(C(=O)N2CCN(S(C)(=O)=O)[C@@H](C)C2)c1` is higher in “Percent Effect” value: -44.74% for the first, 7.436% for the second.

Compared with `CC(Cn1cnc2cn(C)nc2c1=O)Oc1cccnc1` (stereo not given), `Cc1cnn(CCCn2c(C)cc(C(F)(F)F)cc2=O)c1` is lower in “Percent Effect” value: -0.8182% for the first, -18.2% for the second.

First: CCOCCNC(=O)c1cccc(S(=O)(=O)NC[C@@H]2C[C@H](F)CN2)c1
Second: Cc1cc(C(F)(F)F)cc(=O)n1CCCn1cnnn1
The “Percent Effect” value of the first is higher: -1.824% for the first, -2.026% for the second.

Compared with `COCc1nc(CN2C(=O)OC[C@@H]2C(C)C)no1`, `COCc1nc(Cn2c(C)cc(C(F)(F)F)cc2=O)no1` is higher in “Percent Effect” value: 7.812% for the first, 116.4% for the second.

`COCc1noc(Cn2c(C)cc(C(F)(F)F)cc2=O)n1` was tested, and the “Percent Effect” value was 123.4%.
